These results are taken from PubChem BioAssay.

Molecules are shown by their SMILES. Unmarked numbers belong to inactive results. For some of these results: Potency and affinity values are given separately. The source made the active and inactive calls. Unless noted, how the calls were made is not given here.

As usually defined, the inhibition is the drop in the measured response relative to a control, in per cent.

The nature of experiment [1]: HepG2 cytotoxicity, primary screen, cytotoxicity control for P. falciparum antimalarial project, cell-based, ATP luminescence (AID 2303;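 active means inhibition above 50%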;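 further: 0% = DMSO wells and 100% = digitonin-killed cells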). To be noted: HepG2 viability, 24-48 h, at 10 µM, stronger effect = higher value.
Experiment [2] addresses L-lactate dehydrogenase (Plasmodium falciparum (isolate CDC / Honduras)) (UniProt Q27743). Kind of experiment: PfLDH activity inhibition – cell lysate, 3D7 strain, counter-screen for P. falciparum growth inhibition project (AID 2304).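 Further: 0% = vehicle and 100% = reference inhibitor.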 Particulars: P. falciparum 3D7 crude extract, LDH APAD/NBT absorbance; at 2 µM; stronger effect = higher value. On the technique in general: The purpose of a counterscreen is to sort out artefacts and off-target activity.

The nature of experiment [3]: inhibition of 3D7 malaria parasite growth – strain 3D7 (AID 2306).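 Further: 0% = DMSO wells and 100% = chloroquine plus artemisinin control wells.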 Particulars: P. falciparum 3D7 erythrocytic growth, LDH absorbance, 72 h; at 2 µM; stronger effect = higher value.
Experiment [4] has as its target Calcium-dependent protein kinase 1 (Plasmodium falciparum (isolate 3D7)) (UniProt P62344). Kind of experiment: PfCDPK1 kinase inhibitors, biochemical, TCAMS library (AID 1159585; cut-off not given, nearly all actives have IC50 up to about 0.98 µM;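 further: inhibitors leave more ATP so luminescence rises with inhibition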). To be noted: recombinant PfCDPK1, Kinase-Glo ATP depletion luminescence. (Kinase-Glo measures the ATP left after a reaction by luminescence.)
Experiment [5] addresses Plasmodium falciparum protein kinase 6 (PK6, PF3D7_1337100) (UniProt Q8IDW1). Kind of experiment: PfPK6 kinase inhibitors, biochemical, TCAMS library (AID 1159586). To be noted: recombinant PfPK6, Kinase-Glo ATP depletion luminescence.
In experiment [6] the target is Protein kinase 7 (PK7), Plasmodium falciparum 3D7 (PF3D7_0213400) (UniProt Q7YTF7). Kind of experiment: inhibition of Plasmodium PK7 catalytic activity – biochemical, TCAMS antimalarial set, Kinase-Glo luminescence (AID 1159587). To be noted: recombinant PfPK7, Kinase-Glo ATP depletion luminescence.
Sequence of Protein kinase 7 (PK7), Plasmodium falciparum 3D7 (PF3D7_0213400) (Q7YTF7 1-343): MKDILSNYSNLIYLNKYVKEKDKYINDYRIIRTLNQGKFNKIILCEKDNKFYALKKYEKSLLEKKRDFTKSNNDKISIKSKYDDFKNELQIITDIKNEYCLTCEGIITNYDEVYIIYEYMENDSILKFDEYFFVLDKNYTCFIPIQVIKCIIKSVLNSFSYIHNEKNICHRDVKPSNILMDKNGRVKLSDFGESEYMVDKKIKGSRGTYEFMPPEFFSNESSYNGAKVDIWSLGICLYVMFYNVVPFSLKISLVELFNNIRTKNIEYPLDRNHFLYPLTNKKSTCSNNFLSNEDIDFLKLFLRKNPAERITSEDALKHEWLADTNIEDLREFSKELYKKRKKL
The target in experiment [7] is Calcium-dependent protein kinase 4 (Plasmodium falciparum (isolate 3D7)) (UniProt Q8IBS5). Kind of experiment: PfCDPK4 kinase inhibitors, biochemical, TCAMS library (AID 1159588; cut-off not given, nearly all actives have IC50 up to about 0.91 µM). To be noted: recombinant PfCDPK4, Kinase-Glo ATP depletion luminescence.
Sequence of Calcium-dependent protein kinase 4 (Plasmodium falciparum (isolate 3D7)) (Q8IBS5 whole entry, looked up): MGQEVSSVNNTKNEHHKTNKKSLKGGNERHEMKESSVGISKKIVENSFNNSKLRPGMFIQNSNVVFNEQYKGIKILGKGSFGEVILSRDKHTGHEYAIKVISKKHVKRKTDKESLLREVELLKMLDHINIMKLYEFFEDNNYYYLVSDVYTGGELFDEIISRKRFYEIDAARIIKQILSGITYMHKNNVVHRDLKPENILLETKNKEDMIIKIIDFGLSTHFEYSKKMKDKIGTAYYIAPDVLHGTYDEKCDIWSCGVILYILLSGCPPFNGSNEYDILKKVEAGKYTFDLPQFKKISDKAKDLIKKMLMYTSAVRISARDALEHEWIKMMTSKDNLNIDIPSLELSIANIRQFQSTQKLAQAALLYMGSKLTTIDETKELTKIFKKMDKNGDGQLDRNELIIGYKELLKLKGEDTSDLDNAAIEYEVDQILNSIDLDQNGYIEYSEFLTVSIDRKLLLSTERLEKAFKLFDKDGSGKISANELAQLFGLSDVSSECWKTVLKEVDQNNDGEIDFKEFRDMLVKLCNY

Sequence of Calcium-dependent protein kinase 1 (Plasmodium falciparum (isolate 3D7)) (P62344 whole entry, looked up): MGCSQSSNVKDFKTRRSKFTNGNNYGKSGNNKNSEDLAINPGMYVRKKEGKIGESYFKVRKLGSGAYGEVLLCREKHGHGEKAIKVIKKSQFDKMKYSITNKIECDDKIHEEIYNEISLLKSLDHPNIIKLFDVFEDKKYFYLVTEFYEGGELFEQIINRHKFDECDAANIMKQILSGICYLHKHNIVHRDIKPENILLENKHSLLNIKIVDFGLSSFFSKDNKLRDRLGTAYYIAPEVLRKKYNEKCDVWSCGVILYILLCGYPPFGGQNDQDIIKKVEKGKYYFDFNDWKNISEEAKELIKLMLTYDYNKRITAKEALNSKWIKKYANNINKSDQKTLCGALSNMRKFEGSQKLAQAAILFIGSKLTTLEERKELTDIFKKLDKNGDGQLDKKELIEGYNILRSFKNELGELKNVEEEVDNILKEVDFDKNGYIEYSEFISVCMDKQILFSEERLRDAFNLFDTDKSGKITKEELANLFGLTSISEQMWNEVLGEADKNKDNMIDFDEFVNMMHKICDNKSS
Sequence of L-lactate dehydrogenase (Plasmodium falciparum (isolate CDC / Honduras)) (Q27743 whole entry, looked up): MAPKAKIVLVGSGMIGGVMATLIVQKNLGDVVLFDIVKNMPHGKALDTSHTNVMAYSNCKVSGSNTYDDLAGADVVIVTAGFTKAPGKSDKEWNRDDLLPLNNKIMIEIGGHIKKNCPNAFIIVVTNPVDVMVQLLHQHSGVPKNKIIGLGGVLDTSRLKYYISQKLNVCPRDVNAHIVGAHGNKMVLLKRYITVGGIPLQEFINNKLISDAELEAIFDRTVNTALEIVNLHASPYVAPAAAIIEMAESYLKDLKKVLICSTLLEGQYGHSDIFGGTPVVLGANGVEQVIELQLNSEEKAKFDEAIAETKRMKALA
Sequence of Plasmodium falciparum protein kinase 6 (PK6, PF3D7_1337100) (Q8IDW1 1-305): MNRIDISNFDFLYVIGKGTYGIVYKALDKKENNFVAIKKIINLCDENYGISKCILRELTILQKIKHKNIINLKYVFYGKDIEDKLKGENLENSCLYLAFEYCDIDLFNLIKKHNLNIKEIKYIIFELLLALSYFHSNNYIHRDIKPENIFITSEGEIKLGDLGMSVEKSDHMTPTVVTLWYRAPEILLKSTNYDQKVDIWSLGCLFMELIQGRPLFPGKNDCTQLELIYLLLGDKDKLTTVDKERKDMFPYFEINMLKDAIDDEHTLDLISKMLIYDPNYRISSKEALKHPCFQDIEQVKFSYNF

With `O=C(Nc1nccs1)c1sc2ccccc2c1O`, the inhibition in experiment [1] was -2%; in experiment [2], -1%. In addition, in experiment [3], the growth inhibition was 96% (active). Also, the result in experiment [4], in experiment [5], in experiment [6] and in experiment [7] was inactive.
Regarding `O=C(c1ccccc1)N1CCC[C@](CCCN2CCN(c3ccccc3O)CC2)(c2ccc(Cl)c(Cl)c2)C1`, the inhibition in experiment [1] was 16%; in experiment [2], -3%. For the same compound, in experiment [3], the growth inhibition is 80% (active). Besides, the result in experiment [4], in experiment [5], in experiment [6] and in experiment [7] was inactive.
Take `CCN(CC)CCCN(C(=O)Nc1cc(F)cc(F)c1)c1nc(-c2ccc(F)cc2)cs1`: the inhibition in experiment [1] is 27%; in experiment [2] it was 0%. Besides, the growth inhibition in experiment [3] is 82% (active). For the same compound, the result in experiment [4], in experiment [5], in experiment [6] and in experiment [7] was inactive.
With `CN(C)Cc1ccc(CNC2CCN(Cc3ccccc3Cl)CC2)cc1`, the inhibition is 23% in experiment [1] and -3% in experiment [2]. Besides, the growth inhibition in experiment [3] was 82% (active). Besides, the result in experiment [4], in experiment [5], in experiment [6] and in experiment [7] was inactive.
Regarding `NC(=O)c1sc(-n2cnc3ccc(C(=O)NCCN4CCOCC4)cc32)cc1OCc1ccccc1C(F)(F)F`, the inhibition is -15% in experiment [1] and 1% in experiment [2]. Also, the growth inhibition in experiment [3] was 81% (active). For the same compound, the result in experiment [4], in experiment [5], in experiment [6] and in experiment [7] was inactive.
Take `CC(=O)Nc1ccc(CN2CCc3ccc(NS(=O)(=O)c4ccc(-c5cccc(C(F)(F)F)c5)cc4)cc3CC2)s1`: the inhibition was 23% in experiment [1] and 0% in experiment [2]. Further, the growth inhibition in experiment [3] was 82% (active). For the same compound, the outcome in experiment [4], in experiment [5], in experiment [6] and in experiment [7] was inactive.
In the case of `COc1ccc(CCN2CC[C@H](CNc3nc(-c4ccccc4)nc4ccccc34)C2)cc1S(N)(=O)=O`, the inhibition in experiment [1] was 54% (active); in experiment [2], -4%. Also, in experiment [3], the growth inhibition was 85% (active). Further, the outcome in experiment [4], in experiment [5], in experiment [6] and in experiment [7] was inactive.
For `Cc1cc2c(cc1C(F)(F)F)N(C(=O)Nc1ccc(C(=O)NCCN3CCCC3)cc1)CC2`, the results for the inhibition in experiment [1] and in experiment [2] were 10% and 3%, respectively. The growth inhibition in experiment [3] is 100% (active). The result in experiment [4], in experiment [5], in experiment [6] and in experiment [7] was inactive.
As for `C[C@@H]1CN(c2ccc3[nH]cc(Sc4ccc(-c5cccs5)cc4)c3c2)C[C@H](C)N1`, the inhibition in experiment [1] was 29%; in experiment [2], -4%. In addition, the growth inhibition in experiment [3] is 89% (active). Moreover, the result in experiment [4], in experiment [5], in experiment [6] and in experiment [7] was inactive.
Take `CN(C)Cc1cccc(-c2ccc(NC(=O)c3ccc4c(=O)n(Cc5cnn(C)c5)cnc4c3)cc2)c1`: the inhibition in experiment [1] was 12%; in experiment [2], 2%. The growth inhibition in experiment [3] was 80% (active). For the same compound, the result in experiment [4], in experiment [5], in experiment [6] and in experiment [7] was inactive.
Regarding `O=C(Nc1ccc(C(F)(F)F)cc1)c1cc(Cl)cc2[nH]c(C(F)(F)F)nc12`, the inhibition in experiment [1] was 86% (active); in experiment [2] it was -1%. Moreover, the growth inhibition in experiment [3] is 102% (active). Besides, the result in experiment [4], in experiment [5], in experiment [6] and in experiment [7] was inactive.
On to `CCn1c(-c2nonc2N)nc2c(-c3cccc(NC(=O)NCc4ccccc4)c3)ncc(OCCCN)c21`, for which the inhibition was 5% in experiment [1] and -7% in experiment [2]. Further, the growth inhibition in experiment [3] was 99% (active). For the same compound, the outcome in experiment [4], in experiment [5], in experiment [6] and in experiment [7] was inactive.
Regarding `Cc1ccccc1Oc1ccc(Nc2ccnc(Nc3cccc(C(N)=O)c3)n2)cc1C(F)(F)F`, the inhibition in experiment [1] was 9%; in experiment [2], -1%. The growth inhibition in experiment [3] was 81% (active). Moreover, the result in experiment [4], in experiment [5], in experiment [6] and in experiment [7] was inactive.
On to `CCS(=O)(=O)c1ccc(/C(=N/OC)c2ccc[nH]2)cc1`, for which the values for the inhibition in experiment [1] and in experiment [2] were -6% and -2%, respectively. Also, in experiment [3], the growth inhibition was 85% (active). Also, the outcome in experiment [4], in experiment [5], in experiment [6] and in experiment [7] was inactive.
As to `CC(=O)Nc1cccc(Nc2c3ccccc3nc3ccccc23)c1`, the inhibition is 31% in experiment [1] and 5% in experiment [2]. The growth inhibition in experiment [3] is 82% (active). The outcome in experiment [4], in experiment [5], in experiment [6] and in experiment [7] was inactive.
With `N#Cc1cc(N(CCCOc2cccc(OC(F)(F)F)c2)Cc2ccccc2C(F)(F)F)ccc1C(F)(F)F`, the inhibition in experiment [1] is 2%; in experiment [2] it was 0%. In addition, the growth inhibition in experiment [3] was 94% (active). In addition, the outcome in experiment [4], in experiment [5], in experiment [6] and in experiment [7] was inactive.
With `O=C(Nc1ccc(OC2CCN(CC3CC3)CC2)c(Cl)c1)c1ccc2ncccc2c1`, the inhibition was 19% in experiment [1] and -2% in experiment [2]. Moreover, the growth inhibition in experiment [3] was 84% (active). For the same compound, the result in experiment [4], in experiment [5], in experiment [6] and in experiment [7] was inactive.
For `CN1CCC(N2CCN(C(=O)c3cccc(-c4cccc(-c5nc6ccccc6[nH]5)c4)c3)CC2)CC1`, the inhibition in experiment [1] was 10%; in experiment [2], 3%. Moreover, the growth inhibition in experiment [3] is 100% (active). Besides, the outcome in experiment [4], in experiment [5], in experiment [6] and in experiment [7] was inactive.
For `Cc1nn(-c2ccccc2)nc1C(=O)N(Cc1ccc(-c2ccc(CNCCc3ccc(S(C)(=O)=O)cc3)cn2)cc1)C1CC1`, the inhibition was 9% in experiment [1] and -2% in experiment [2]. The growth inhibition in experiment [3] was 84% (active). Besides, the result in experiment [4], in experiment [5], in experiment [6] and in experiment [7] was inactive.
